Assay outcomes (PubChem)
The list is not random: actives were taken first. Their share in the collection is about 12%.
JMJD2A Tudor: inhibitors of human JMJD2A Tudor domain; O75164; AlphaScreen JMJD2A-Tudor / H3K4me3 peptide binding; Potency, µM (series often up to 114 µM), for inactives: at the top dose activity change, negative = inhibition, actives largely listed as inhibitors; hit rate 4.4% among 390,000; also: % is scaled to controls: 0 for no effect and ±100 for the full control effect; nearly all actives have a fitted effect of over 50% in size
Sfp PPTase inh: inhibitors of Bacillus subtilis Sfp phosphopantetheinyl transferase. Q9F4F7. Biochemical Sfp PPTase activity, qHTS. Potency, µM, for the others: largest response in the series, negative = inhibition, usual class: inhibitors. hit rate 3.5% among 310,000. AID 1490;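 also: the enzyme is Sfp with the accession as filed and its product quenches rhodamine fluorescence; 0% = enzyme reaction without inhibitor and -100% = no enzyme wells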
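Step 1, compound plus 15 nM Sfp-PPTase, 15 min, room temperature. Step 2, add rhodamine-CoA (5 uM) and BHQ-2-YbbR (12.5 uM). Step 3, read 525/598 nm fluorescence at 0 and 30 min.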
BAZ2B block: inhibitors of human BAZ2B bromodomain; Q9UIF8; AlphaScreen BAZ2B-H3K14Ac peptide displacement; Potency, µM (doses to about 114 µM), for the others: top-dose activity change, negative = inhibition, usual class: inhibitors; hit rate 4.4% among 360,000; also: % is scaled to controls: 0 for no effect and ±100 for the full control effect; nearly all actives have a fitted effect of over 60% in size
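In this displacement format the biotinylated H3(5-23) peptide acetylated at Lys14 serves as ligand at 50 nM, with BAZ2B at 50 nM in PBS pH 7.4 containing 0.01% Tween-20. Donor and acceptor beads are 10 ug/mL final.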
HP1b binding inh: HP1-beta chromodomain-methylated histone interaction inhibition; P83916; AlphaScreen HP1-beta / biotin-H3K9me3 peptide binding; Potency, µM (highest dose often 114 µM), inactives show top-dose activity change, negative = inhibition, most hits filed as inhibitors; hit rate 0.56% among 390,000; also: nearly all actives have a fitted effect of over 70% in size
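AlphaScreen: HP1-beta (50 nM) preformed 30 min with biotin-H3(1-18)K9me3 peptide (50 nM) in PBS pH 7.4, 0.01% Tween-20. Compound added for 30 min at RT, then streptavidin donor/nickel chelate acceptor beads (10 ug/mL) for 30 min.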
L3MBTL1 block: inhibitors of human L3MBTL1; Q9Y468; AlphaScreen L3MBTL1–H3K9me1 peptide binding; Potency, µM (highest dose often 57.1 µM), without a hit: top-dose activity, negative = inhibition, actives largely listed as inhibitors; hit rate 0.66% among 230,000; also: % is scaled to controls: 0 for no effect and ±100 for the full control effect; nearly all actives have a fitted effect of over 60% in size
Target sequence (Q9Y468 whole entry, looked up): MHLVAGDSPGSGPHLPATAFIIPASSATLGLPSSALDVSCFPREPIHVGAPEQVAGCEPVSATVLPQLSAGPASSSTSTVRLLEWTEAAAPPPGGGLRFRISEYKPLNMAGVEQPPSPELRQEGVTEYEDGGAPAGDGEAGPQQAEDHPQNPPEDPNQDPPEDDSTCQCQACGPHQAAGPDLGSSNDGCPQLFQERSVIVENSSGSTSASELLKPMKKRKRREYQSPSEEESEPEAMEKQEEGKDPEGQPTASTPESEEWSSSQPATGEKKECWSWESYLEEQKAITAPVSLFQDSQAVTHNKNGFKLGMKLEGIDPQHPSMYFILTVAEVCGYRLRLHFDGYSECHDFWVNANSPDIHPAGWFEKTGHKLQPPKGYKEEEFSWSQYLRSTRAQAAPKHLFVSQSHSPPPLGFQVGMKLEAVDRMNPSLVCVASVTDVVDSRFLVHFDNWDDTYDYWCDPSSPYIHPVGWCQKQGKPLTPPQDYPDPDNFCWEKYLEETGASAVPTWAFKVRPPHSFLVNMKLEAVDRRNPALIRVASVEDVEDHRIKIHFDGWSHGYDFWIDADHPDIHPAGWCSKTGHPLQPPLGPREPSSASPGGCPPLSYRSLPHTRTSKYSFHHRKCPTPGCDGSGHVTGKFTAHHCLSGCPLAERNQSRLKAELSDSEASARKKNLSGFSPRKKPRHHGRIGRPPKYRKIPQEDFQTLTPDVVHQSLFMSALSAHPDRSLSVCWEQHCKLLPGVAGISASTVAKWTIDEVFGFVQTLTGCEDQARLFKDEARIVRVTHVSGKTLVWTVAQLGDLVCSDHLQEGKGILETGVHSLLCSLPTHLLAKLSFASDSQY
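AlphaScreen assay: L3MBTL1 (50 nM final) was preincubated 30 min at room temperature with biotinylated H3(1-15)K9me1 peptide (75 nM final), then 30 min with library compounds; streptavidin donor and nickel chelate acceptor beads (10 ug/mL final) added, 30 min dark.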
G9a block: G9a (human) methyltransferase inhibition; Q96KQ7; hit rate 8.8% among 350,000; Potency, µM (titrated, usually from 102 µM), for the others: at the highest dose activity, negative = inhibition, actives largely listed as inhibitors; G9a H3K9 monomethylation, AlphaScreen, 2 h; also: % is scaled to controls: 0 for no effect and ±100 for the full control effect; nearly all actives have a fitted effect of over 75% in size
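G9a (20 nM) was preincubated 15 min with compound, then reacted 2 h at room temperature with 500 nM biotin-H3K9 peptide and 20 µM SAM. Monomethyl-H3K9 detected by AlphaScreen using anti-H3K9me1 antibody.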
* hit, by the source's call; ? = inconclusive; . = no result given; ! = repeats disagree; [ ] = remark or other dose. Calls follow the shape of the dose curve; as a rule, active = well fitted curve in the direction sought with a large enough effect; inconclusive = small, poorly fitted or top-dose-only effect, or another doubt; inactive = no such curve, though single readings can be large; an effect the other way counts as inactive or inconclusive. Potency is read from the fitted curve at half-maximal effect.

SMILES | JMJD2A Tudor | Sfp PPTase inh | BAZ2B block | HP1b binding inh | L3MBTL1 block | G9a block
CN(C)S(=O)(=O)c1ccc(Cl)c(NC(=O)CN2CCCC2)c1 | -5% | 2% | 0% | 8% | . | -45%
COc1cccc(/C=N/NC(=O)c2cc(-c3cccn3C)n[nH]2)c1 | -34% | -3% | ? | ? | -26% | -16%[59 µM]
CCOC(=O)c1c(NC(=O)COc2cccc(C)c2C)sc2c1CCC(CC)C2 (stereo unspecified) | 0% | . | 3% | 38% | . | -1%[59 µM]
COCCNC(=O)c1c(CS(=O)(=O)c2ccccc2)noc1C(=O)NCc1ccccc1 | -7% | . | ? | 50% | -1% | -6%[2.33 µM]
CCOc1ccc(N2C(=O)C3Sc4[nH]c(=O)sc4C(/C=C/c4ccccc4)C3C2=O)cc1 (stereo unspecified) | 40µM* | -25% | 45µM* | ? | -19% | 11µM*
COc1ccc2c(c1)Cc1sc(NC(=O)c3ccco3)nc1-2 | -8% | -19% | -44% | 16% | -3% | 56µM*
c1ccc(-c2nn3c(-c4ccco4)nnc3s2)nc1 | -12% | 6% | -38% | 60% | -11% | 40µM*
Cc1ccc2c(c1)cc(CN(Cc1cccs1)C(=O)c1ccco1)c1nnnn12 | 28µM* | 2% | 1% | ? | 0% | 10%[59 µM]
OCCN(Cc1ccccc1)CC1CCCCC1 | 22µM* | -20% | ? | 14% | . | 11µM*
Cc1c(-c2nc(-c3ccc4c(c3)OCO4)no2)nnn1-c1cccc(C(F)(F)F)c1 | -1% | . | 0% | 32% | . | 4%[59 µM]
COCCn1c(SCC(=O)Nc2cccc(F)c2)nc2c(c1=O)SCC2 | 2% | -1% | -38% | 33% | . | -5%
COc1cc(-c2noc(CCC(=O)Nc3cccnc3)n2)cc(OC)c1OC | -11% | ? | 11% | 23% | 0% | 35µM*
N=c1c2c(ncn1-c1ccccc1)Oc1ccc3ccccc3c1C2c1ccc2c(c1)OCCO2 (stereo unspecified) | 22µM* | . | . | . | . | .
COC1=C(OC)C(=O)c2ccccc2C1=O | . | . | . | . | . | 20µM*!
CN(Cc1cccs1)c1ncnc2ccc(-c3ccc4cnn(C)c4c3)cc12 | -32% | . | . | . | . | .
Cc1ccc(-c2cc3ncc(C(=O)c4cc([N+](=O)[O-])ccc4O)cn3n2)cc1 | -34% | . | ? | 17% | . | -1%[59 µM]
COc1cccc(C2C(C(=O)c3cc4ccccc4o3)=C(O)C(=O)N2CCN2CCOCC2)c1 (stereo unspecified) | -24% | 14% | -13% | 7% | . | 45µM*
CCc1ccc2[nH]c(=O)c(C(c3nnnn3Cc3ccccc3)N3CCOCC3)cc2c1 (stereo unspecified) | 8% | 7% | 1% | 35% | 5% | -40%
COc1ccccc1NNC(=O)c1cc(C(C)(C)C)nn1Cc1ccccc1 | -34% | 10% | ? | 8% | -7% | 13µM*
[O-][n+]1onc2c1CCC(=N/O)/C2=N\Nc1ccccc1 | . | 32µM* | 50µM* | . | ? | 25µM*
COc1ccc(CN2C(=O)N(c3cccc(C)c3)C(=O)C2CC(=O)Nc2ccc(F)cc2)cc1OC (stereo unspecified) | -8% | . | 1% | 31% | . | 2%[59 µM]
COc1ccc(OC)c(CNS(=O)(=O)c2c(C(=O)N3CCC(C)CC3)c(C)n(C)c2C)c1 | -11% | . | -22% | 23% | . | 1%[12.7 µM]
CC(C)COc1ccc(C(=O)Nc2cccc(-c3nc4ccccc4[nH]3)c2)cc1 | -16% | . | -1% | 21% | . | 4%[59 µM]
CCN(CC)S(=O)(=O)c1ccc(N2CCOCC2)c(NC(=O)c2ccc(C#N)cc2)c1 | -4% | -10% | ? | 40% | 10% | 11µM*
COc1cc(C2C(C(C)=O)=C(O)C(=O)N2CCN2CCOCC2)ccc1O (stereo unspecified) | -22% | -2% | -4% | 19% | . | 50µM*
SMILES | JMJD2A Tudor | Sfp PPTase inh | BAZ2B block | HP1b binding inh | L3MBTL1 block | G9a block
CC(C)CN(CCCNC(=O)CN1N=C(c2ccccc2)CCC1=O)CC(C)C | 5% | . | 0% | 30% | . | 6%[59 µM]
CCC(=O)Nc1sc2c(c1C#N)CC(C)(CC)OC2 (stereo unspecified) | 11% | 56µM* | 0%[57.1 µM] | -17% | 5% | -16%[12.7 µM]
Cc1ccc(S(=O)(=O)N/N=C/c2ccccc2F)cc1[N+](=O)[O-] | -25% | 13% | ? | 21% | . | 11µM*
CNC1CCC(c2ccc(Cl)c(Cl)c2)c2ccccc21 (stereo unspecified) | . | -18% | . | . | . | -41%[2.33 µM]
COc1ccc(N2C(=O)[C@H]3[C@@H](C2=O)C2c4ccccc4C=NN2[C@H]3C(=O)C(C)(C)C)cc1 (stereo partly specified) | -10% | 17% | ? | 21% | . | .
CCCCCC(=O)Nc1ccc(-c2csc(C)n2)cc1 | -14% | -55% | 27% | 16% | 28% | 7%[59 µM]
C=CCN1C(c2ccc(Br)cc2)=CS/C1=C(/C#N)c1nnc(N2CCOCC2)n1-c1ccccc1 | ? | 79µM* | ? | ? | -14% | ?
O=S(NCc1ccco1)C12CC3CC(CC(C3)C1)C2 (stereo unspecified) | -35% | -29% | -1% | -2% | -3% | 6.3µM*
O=C1/C(=C/c2cccs2)SC(=S)N1c1cccc(O)c1 | 16µM* | 3% | ? | -31% | -9% | ?
Cc1ccc2c(=O)cc(C(=O)Nc3ccc(S(=O)(=O)N4CCC(C)CC4)cc3)oc2c1C | -15% | . | -3% | 20% | . | -15%[59 µM]
COC(=O)c1c(N)sc(Cc2ccccc2)c1C | -13% | -2% | ? | 25% | -3% | -11%[0.501 µM]
CSc1nnc(-c2cc[n+](C)cc2)n1CCO | 89µM* | -1% | 6% | 7% | 1% | 7.9µM*
CS(=O)(=O)Nc1cccc(C2=NN(S(=O)(=O)c3ccccc3)C(c3ccco3)C2)c1 (stereo unspecified) | ? | 56µM* | -21% | ? | . | 50µM*
Nc1nc(O)c(Sc2ccccc2[N+](=O)[O-])c(=O)[nH]1 | -4% | -7% | -5% | 26% | . | 40µM*
COc1ccc(C(=O)NNC(=S)Nc2ccccc2)cc1 | -4% | 22% | -3% | 15% | -21% | 45µM*
O=C(O)c1ccccc1CSc1nc2ccccc2[nH]1 | -17% | 6% | -16% | -10% | . | 50µM*
NC(C(=O)O)C(O)c1ccc(O)c(O)c1 (stereo unspecified) | . | 45µM* | . | . | . | 1.1µM*
CCCCNc1ncnc2c1nnn2C | -15% | . | -6% | -15% | . | -7%[59 µM]
